In all, about 33,000 sequences were measured (“e-score”: median about -0.038, highest 2% from about 0.33 on). The entries come from a sample that favours the highest values as a whole.
What follows are sequences tested against T1, GST-Rok-C97-191 (Bacillus subtilis subsp. subtilis str. …, UniProt O34857 97-191) (assay: protein binding microarray; Rok is a gene silencer of Bacillus subtilis; high values mean tight binding). Conditions: protein: recombinant; tags: GST (pTH5325, pDEST15-Magic modified); dsDNA, one strand shown.
T1 sequence: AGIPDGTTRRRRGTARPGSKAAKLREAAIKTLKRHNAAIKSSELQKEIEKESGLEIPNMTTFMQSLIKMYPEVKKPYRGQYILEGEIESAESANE
How it was run: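 Each has a 25-mer constant primer and a 35-mer variable part from a de Bruijn sequence of order 10, covering every non-palindromic 8-mer at least 32 times (palindromic 16). Preference for each 8-mer is given as a rank-based, unitless enrichment score (E-score). Its range runs from 0.5 (most favored) to −0.5 (most disfavored).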

Sequence | binding signal
TCAGAGCA | -0.143 E-score
AGCTACTA | 0.378 E-score
CGAAACTC | 0.0357 E-score
AGACATTA | 0.0762 E-score
GATAAGAA | 0.0314 E-score
AGTATCTA | 0.351 E-score
AAATTTGG | 0.0224 E-score
ATCTTAGG | -0.016 E-score
AGCACGGA | 0.0231 E-score
AATACTAG | 0.34 E-score
ACAGCCGA | -0.00523 E-score
ACGAACTC | -0.0425 E-score
ACTACTAC | 0.419 E-score
AAAATATA | 0.399 E-score
AACTATAT | 0.415 E-score
GAAAGTGC | -0.0315 E-score
CTGCTCCA | -0.00585 E-score
AGCATAAT | 0.369 E-score
ATAGTTCA | 0.265 E-score
AGCTACTG | 0.233 E-score
TGAATTAA | 0.0945 E-score
AAAACTAG | 0.364 E-score
TACTTACA | 0.31 E-score
AAGTATAA | 0.187 E-score
GAATAAGA | 0.0835 E-score

Sequence | binding signal
ACCGGTAA | 0.192 E-score
ATTAGTAG | 0.319 E-score
ATAGTATG | 0.316 E-score
CGCAGAAG | -0.171 E-score
CTGCTACC | -0.0872 E-score
CACTACTA | 0.344 E-score
GAAATGGC | -0.16 E-score
ATTTCTTC | 0.204 E-score
CGCTACGA | 0.0242 E-score
GCACTATA | 0.0612 E-score
ATACAAAA | 0.276 E-score
GAGTATTA | 0.187 E-score
ATTTTTAC | 0.328 E-score
AGGTATAC | 0.19 E-score
CTAATCTA | 0.348 E-score
TAACAGTA | 0.342 E-score
AAAATAGT | 0.404 E-score
AAGAACTT | -0.176 E-score
ACTCAGGC | -0.123 E-score
AAATAGTA | 0.427 E-score
ACCTAGTA | 0.233 E-score
AGAAAATG | 0.187 E-score
CGTAGTTA | 0.199 E-score
GTTTGTTA | 0.13 E-score
CGAAACCA | -0.131 E-score

Sequence | binding signal
ACATTCCC | -0.0621 E-score
AACCAGTA | 0.278 E-score
ATTTTCCG | 0.329 E-score
AATAGAAA | 0.388 E-score
ACATATGG | 0.132 E-score
ATGGACGC | -0.141 E-score
CCATCTAC | 0.213 E-score
CCTACTTC | 0.0914 E-score
ACATTCGA | 0.071 E-score
GAATCTAA | 0.188 E-score
AGTAGTTA | 0.424 E-score
GGTAATCA | -0.186 E-score
AGAAACTG | 0.0822 E-score
TTAACTAA | 0.235 E-score
ACTAAATA | 0.354 E-score
CGAATTAG | 0.279 E-score
ATCAGCTA | 0.165 E-score
AGTTATAC | 0.241 E-score
CTAGTATA | 0.37 E-score
AAATATTC | 0.219 E-score
CACAATGA | 0.00707 E-score
AATAGTAC | 0.293 E-score
ACATGTTA | 0.144 E-score
ATAGTTGA | 0.215 E-score
CTAGATAA | 0.3 E-score

Sequence | binding signal
CTATATGC | 0.209 E-score
ACTGACCA | -0.00734 E-score
ACGCCTTA | 0.073 E-score
AGTAAATC | 0.215 E-score
ATGATAGA | 0.36 E-score
CAGGGATC | -0.151 E-score
AGTCAACT | 0.173 E-score
AGATTCTA | 0.356 E-score
CGATTATC | 0.0925 E-score
CCTTCTCC | -0.165 E-score
AACGCCAG | -0.0768 E-score
CACATCTA | 0.151 E-score
AATTTTAC | 0.384 E-score
CTCTACTA | 0.2 E-score
CAATGGGC | -0.197 E-score
AGTAGAAG | 0.276 E-score
ATAGGTTA | 0.162 E-score
GACTCTCA | -0.0851 E-score
ATTTTCTC | 0.255 E-score
CAGTGGTA | 0.232 E-score
ACGGCCAG | -0.104 E-score
CTATTACA | 0.35 E-score
CCTACAGA | 0.064 E-score
ACGTGGCG | -0.166 E-score
GAACCTAC | 0.198 E-score

Sequence | binding signal
AAAGATAA | 0.33 E-score
CGGCAAAC | 0.168 E-score
CCGACTAG | 0.0252 E-score
GATAGACC | 0.022 E-score
CCACTAAC | 0.0126 E-score
CTTTGTAC | 0.249 E-score
CACTACAC | 0.0572 E-score
CGACTTGA | 0.0696 E-score
AGAAGTAT | 0.292 E-score
AAATGCTT | -0.000293 E-score
ATATACAG | 0.317 E-score
CAGGGCTA | -0.0484 E-score
AGGGACCC | -0.173 E-score
CGTTATCA | 0.165 E-score
CAATCTAA | 0.232 E-score
AAATACGG | 0.213 E-score
CCAGTTCG | -0.177 E-score
GGAATGCA | -0.0343 E-score
ATCGAGGC | -0.159 E-score
ATCTACCG | 0.394 E-score
AGAGTGCG | -0.139 E-score
GGCTAGAC | -0.152 E-score
TAGCAGAA | 0.073 E-score
GTACAGTA | 0.283 E-score
CACATGTC | -0.0475 E-score

Sequence | binding signal
GAATCTAC | 0.423 E-score
GAATTACC | 0.18 E-score
AAGTAAGT | 0.263 E-score
GTTGGCTA | 0.0528 E-score
CTAAACTC | 0.0554 E-score
GAGCTTAC | -0.189 E-score
CAGAGAGA | -0.071 E-score
GTTTTCAA | -0.105 E-score
CAAATTAG | 0.044 E-score
CGACCGGA | -0.00838 E-score
ATCAAAAT | 0.231 E-score
TCTACTAA | 0.342 E-score
ATTAACTG | 0.214 E-score
TAGTAACA | 0.345 E-score
ATTTTATC | 0.328 E-score
AGTAGTTC | 0.398 E-score
AACTATCA | 0.369 E-score
CCAACTAA | 0.16 E-score
CTATGTTA | 0.256 E-score
AACTAAAC | 0.00571 E-score
ATGATACG | 0.141 E-score
CTACTAAG | 0.261 E-score
AAATCTAG | 0.352 E-score
AGTTTCTA | 0.389 E-score
GTCGAGGA | -0.0836 E-score

Sequence | binding signal
GTAATGAA | -0.0192 E-score
AATGCCCT | 0.0279 E-score
GGAATCGA | 0.209 E-score
GTGACCGA | 0.048 E-score
AGCCATTG | -0.0954 E-score
ACAAACTG | 0.0787 E-score
CCGGCAAG | -0.0857 E-score
CTAATTAC | 0.382 E-score
ATTTCTAC | 0.353 E-score
CTAGAAAG | 0.113 E-score
CAATTTAA | 0.0656 E-score
GCATGTAC | 0.163 E-score
GAGTTTCA | -0.0326 E-score
AGCGACCT | 0.06 E-score
ACATCGAA | 0.0242 E-score
TAAATCAA | 0.178 E-score
TGACTACA | 0.031 E-score
GTGCTAGA | 0.197 E-score
AAATACGA | 0.0254 E-score
AATAAATA | 0.258 E-score
AACTACCT | 0.412 E-score
CTTACCAA | 0.0678 E-score

— publication PMC6212790, “How bacterial xenogeneic silencer rok distinguishes foreign from self DNA in its resident genome”
